This is an account of results in publication PMC8384837, “Expanding the binding specificity for RNA recognition by a PUF domain”.

Holding throughout (assay): yeast three-hybrid, YBZ-1, SC-Leu-His + 0.5 mM 3-AT, 4 days
Holding throughout (details): tags: N-Gal4 AD-HA kept; label: inside an RPR1-promoter hybrid RNA with tandem MS2 sites; ssRNA

For one experiment, the target named is PUM1 PUF domain R1-KGE (Homo sapiens, UniProt Q14671 828-1176, S863K;R864G;Q867E). In short, it runs like this:
(§1)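 A centromeric plasmid in strain YBZ-1 co-expressed Pumilio-1 PUF domain libraries, randomized at the three base-contacting residues of each repeat, with matching RNA elements; the strain carries a LexA–MS2 coat fusion and a HIS3 reporter. After four days on SC-Leu (input) or SC-Leu-His + 0.5 mM 3-AT (selection), the repeat regions were PCR-amplified and Illumina-sequenced. The interaction score is the log change in variant frequency from input to selection, using log2 and a pseudocount of 1 where absent.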

Another experiment deals with PUM1 PUF domain R1-GWE (Homo sapiens, UniProt Q14671 828-1176, S863G;R864W;Q867E). The procedure, abridged: as §1
The target of another experiment is PUM1 PUF domain R1-RAN (Homo sapiens, UniProt Q14671 828-1176, S863R;R864A;Q867N). The procedure, abridged: as §1
The next experiment addresses PUM1 PUF domain R1-KLR (Homo sapiens, UniProt Q14671 828-1176, S863K;R864L;Q867R). The procedure, abridged:
as §1

A further experiment has as its target PUM1 PUF domain R1-KRY (Homo sapiens, UniProt Q14671 828-1176, S863K;Q867Y). The procedure, abridged:
as §1

A further experiment has as its target T1, PUM1 PUF domain R6-SWV (Homo sapiens, UniProt Q14671 828-1176, N1043S;Y1044W;Q1047V).
T1 sequence: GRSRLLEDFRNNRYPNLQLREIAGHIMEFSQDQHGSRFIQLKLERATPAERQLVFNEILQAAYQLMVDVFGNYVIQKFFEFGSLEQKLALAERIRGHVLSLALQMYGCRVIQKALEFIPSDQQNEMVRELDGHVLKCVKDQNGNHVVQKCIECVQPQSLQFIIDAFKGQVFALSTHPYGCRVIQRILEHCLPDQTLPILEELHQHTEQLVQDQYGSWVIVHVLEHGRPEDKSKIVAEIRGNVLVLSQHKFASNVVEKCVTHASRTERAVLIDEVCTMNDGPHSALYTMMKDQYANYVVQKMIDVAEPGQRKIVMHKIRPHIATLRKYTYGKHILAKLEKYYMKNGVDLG
The procedure, abridged:
as §1

A further experiment deals with T2, PUM1 PUF domain R6-WWS (Homo sapiens, UniProt Q14671 828-1176, N1043W;Y1044W;Q1047S).
T2 sequence: T1 sequence with S216W, V220S
The procedure, abridged: as §1

The next experiment has as its target T3, PUM1 PUF domain R6-MWG (Homo sapiens, UniProt Q14671 828-1176, N1043M;Y1044W;Q1047G).
T3 sequence: T1 sequence with S216M, V220G
In short, it runs like this:
as §1

In another experiment the target is PUM1 PUF domain R4-CRL (Homo sapiens, UniProt Q14671 828-1176, N971C;H972R;Q975L). The procedure, abridged: as §1
The target in a further experiment is PUM1 PUF domain R5-GRW (Homo sapiens, UniProt Q14671 828-1176, C1007G;Q1011W). The procedure, abridged: as §1
The next experiment has as its target T4, PUM1 PUF domain R6-LWA (Homo sapiens, UniProt Q14671 828-1176, N1043L;Y1044W;Q1047A).
T4 sequence: T1 sequence with S216L, V220A
In short, it runs like this: as §1

In the next experiment the target is T5, PUM1 PUF domain R6-WWG (Homo sapiens, UniProt Q14671 828-1176, N1043W;Y1044W;Q1047G).
T5 sequence: T1 sequence with S216W, V220G
The procedure, abridged: as §1

For a further experiment, the target named is PUM1 PUF domain R3-TRH (Homo sapiens, UniProt Q14671 828-1176, C935T;Q939H). In short, it runs like this: as §1
A further experiment has as its target PUM1 PUF domain R8-HWI (Homo sapiens, UniProt Q14671 828-1176, N1122H;Y1123W;Q1126I). In short, it runs like this: as §1
Another experiment concerns the target PUM1 PUF domain R5-WHL (Homo sapiens, UniProt Q14671 828-1176, C1007W;R1008H;Q1011L). In short, it runs like this:
as §1

The target of the next experiment is PUM1 PUF domain R5-GKN (Homo sapiens, UniProt Q14671 828-1176, C1007G;R1008K;Q1011N). In short, it runs like this:
as §1

A further experiment deals with PUM1 PUF domain R2-LLY (Homo sapiens, UniProt Q14671 828-1176, N899L;Y900L;Q903Y). In short, it runs like this:
as §1

In the next experiment the target is PUM1 PUF domain R3-VFF (Homo sapiens, UniProt Q14671 828-1176, C935V;R936F;Q939F). The procedure, abridged: as §1
The target of another experiment is PUM1 PUF domain R3-FSK (Homo sapiens, UniProt Q14671 828-1176, C935F;R936S;Q939K). The procedure, abridged:
as §1

Residue numbers refer to the chain shown, from its start.

For the sequence “GGCUAGAACUAGUGGAUCCCCCGGCGCCCGGCGGCUCGAGCCCGGGUAAGUGUAAAUGGUCUGCAUGCCGCCGGGCGCCAUGCCUGCAGGUCGACUCUAGAAAACAUG”, the results for the binding signal with PUM1 PUF domain R1-KGE and with PUM1 PUF domain R1-GWE were 1.9 log2 enrichment (interaction score) and 2.61 log2 enrichment (interaction score), respectively.

As for “GGCUAGAACUAGUGGAUCCCCCGGCGCCCGGCGGCUCGAGCCCGGGUAAGUGUAAAUUGUCUGCAUGCCGCCGGGCGCCAUGCCUGCAGGUCGACUCUAGAAAACAUG”, the binding signal with PUM1 PUF domain R1-KGE is 4.18 log2 enrichment (interaction score); in the experiment with PUM1 PUF domain R1-RAN it was 3.21 log2 enrichment (interaction score); in the experiment with PUM1 PUF domain R1-KLR, 4.29 log2 enrichment (interaction score); in the experiment with PUM1 PUF domain R1-KRY, 3.65 log2 enrichment (interaction score).

On to “GGCUAGAACUAGUGGAUCCCCCGGCGCCCGGCGGCUCGAGCCCGGGUAAGUGUAAAUAGUCUGCAUGCCGCCGGGCGCCAUGCCUGCAGGUCGACUCUAGAAAACAUG”, for which the binding signal in the experiment with PUM1 PUF domain R6-SWV is 1.05 log2 enrichment (interaction score); in the experiment with PUM1 PUF domain R6-WWS it was 3.36 log2 enrichment (interaction score); with PUM1 PUF domain R6-MWG it was 3.83 log2 enrichment (interaction score); in the experiment with PUM1 PUF domain R4-CRL it was 5.64 log2 enrichment (interaction score); in the experiment with PUM1 PUF domain R5-GRW, 2.31 log2 enrichment (interaction score); in the experiment with PUM1 PUF domain R6-LWA, 4.92 log2 enrichment (interaction score). Besides, the binding signal with PUM1 PUF domain R6-WWG is 4.79 log2 enrichment (interaction score); in the experiment with PUM1 PUF domain R3-TRH, 4.48 log2 enrichment (interaction score); in the experiment with PUM1 PUF domain R8-HWI it was 3.85 log2 enrichment (interaction score).

As for “GGCUAGAACUAGUGGAUCCCCCGGCGCCCGGCGGCUCGAGCCCGGGUAAGUGAAAAUAGUCUGCAUGCCGCCGGGCGCCAUGCCUGCAGGUCGACUCUAGAAAACAUG”, the binding signal was 2.26 log2 enrichment (interaction score) with PUM1 PUF domain R6-SWV, 3.04 log2 enrichment (interaction score) with PUM1 PUF domain R6-LWA and 2.56 log2 enrichment (interaction score) with PUM1 PUF domain R6-WWG.

For “GGCUAGAACUAGUGGAUCCCCCGGCGCCCGGCGGCUCGAGCCCGGGUAAGUGUGAAUAGUCUGCAUGCCGCCGGGCGCCAUGCCUGCAGGUCGACUCUAGAAAACAUG”, the binding signal with PUM1 PUF domain R5-WHL is 7.53 log2 enrichment (interaction score).

With “GGCUAGAACUAGUGGAUCCCCCGGCGCCCGGCGGCUCGAGCCCGGGUAAGUGUCAAUAGUCUGCAUGCCGCCGGGCGCCAUGCCUGCAGGUCGACUCUAGAAAACAUG”, the results for the binding signal with PUM1 PUF domain R5-WHL and with PUM1 PUF domain R5-GKN were 2.9 log2 enrichment (interaction score) and 1.57 log2 enrichment (interaction score), respectively.

Regarding “GGCUAGAACUAGUGGAUCCCCCGGCGCCCGGCGGCUCGAGCCCGGGUAAGUGUUAAUAGUCUGCAUGCCGCCGGGCGCCAUGCCUGCAGGUCGACUCUAGAAAACAUG”, the binding signal was 4.05 log2 enrichment (interaction score) in the experiment with PUM1 PUF domain R5-GRW and 3.34 log2 enrichment (interaction score) with PUM1 PUF domain R5-GKN.

Consider “GGCUAGAACUAGUGGAUCCCCCGGCGCCCGGCGGCUCGAGCCCGGGUAAGUGUAAAUCGUCUGCAUGCCGCCGGGCGCCAUGCCUGCAGGUCGACUCUAGAAAACAUG”, for which the binding signal in the experiment with PUM1 PUF domain R1-RAN is 3.89 log2 enrichment (interaction score).

Regarding “GGCUAGAACUAGUGGAUCCCCCGGCGCCCGGCGGCUCGAGCCCGGGUAAGUGUAAAGAGUCUGCAUGCCGCCGGGCGCCAUGCCUGCAGGUCGACUCUAGAAAACAUG”, the binding signal with PUM1 PUF domain R2-LLY was 2.22 log2 enrichment (interaction score).

Take “GGCUAGAACUAGUGGAUCCCCCGGCGCCCGGCGGCUCGAGCCCGGGUAAGUGUAAUUAGUCUGCAUGCCGCCGGGCGCCAUGCCUGCAGGUCGACUCUAGAAAACAUG”: the binding signal with PUM1 PUF domain R3-TRH is 1.56 log2 enrichment (interaction score); with PUM1 PUF domain R3-VFF, 4.71 log2 enrichment (interaction score).

For the sequence “GGCUAGAACUAGUGGAUCCCCCGGCGCCCGGCGGCUCGAGCCCGGGUAAGUGUAAGUAGUCUGCAUGCCGCCGGGCGCCAUGCCUGCAGGUCGACUCUAGAAAACAUG”, in the experiment with PUM1 PUF domain R3-FSK, the binding signal is 4.08 log2 enrichment (interaction score).
